# Assay results from PubChem BioAssay AID624330 (Southern Research Specialized Biocontainment Screening …, 2012).
# Hit rate of the full screen: of about 340,000 compounds, about 2,100 (0.62%) were called active.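 How the source made its calls: active means first-screen hits whose inhibition reached a set limit at any dose in the follow-up dose series; inconclusive means inhibition above the set first-screen limit but never retested; inactive means the rest.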 These entries were drawn from the full list. Potency and affinity values are given separately.
# Target: Rac GTPase-activating protein 1 (Homo sapiens) (UniProt Q9H0H5)
# Assay: MgcRacGAP GTPase-activating activity inhibitors, confirmation, biochemical, ADP Hunter fluorescence, primary and confirmatory (AID 624330);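 further: fluorescence reports GDP produced by GAP-driven GTP hydrolysis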
# Conditions: MgcRacGAP-stimulated Rac1 GTP hydrolysis, at 30 µM, stronger effect = higher value, GST-tagged Rac1 F28L mutant substrate
# Sequence of Rac GTPase-activating protein 1 (Homo sapiens) (Q9H0H5 whole entry, looked up): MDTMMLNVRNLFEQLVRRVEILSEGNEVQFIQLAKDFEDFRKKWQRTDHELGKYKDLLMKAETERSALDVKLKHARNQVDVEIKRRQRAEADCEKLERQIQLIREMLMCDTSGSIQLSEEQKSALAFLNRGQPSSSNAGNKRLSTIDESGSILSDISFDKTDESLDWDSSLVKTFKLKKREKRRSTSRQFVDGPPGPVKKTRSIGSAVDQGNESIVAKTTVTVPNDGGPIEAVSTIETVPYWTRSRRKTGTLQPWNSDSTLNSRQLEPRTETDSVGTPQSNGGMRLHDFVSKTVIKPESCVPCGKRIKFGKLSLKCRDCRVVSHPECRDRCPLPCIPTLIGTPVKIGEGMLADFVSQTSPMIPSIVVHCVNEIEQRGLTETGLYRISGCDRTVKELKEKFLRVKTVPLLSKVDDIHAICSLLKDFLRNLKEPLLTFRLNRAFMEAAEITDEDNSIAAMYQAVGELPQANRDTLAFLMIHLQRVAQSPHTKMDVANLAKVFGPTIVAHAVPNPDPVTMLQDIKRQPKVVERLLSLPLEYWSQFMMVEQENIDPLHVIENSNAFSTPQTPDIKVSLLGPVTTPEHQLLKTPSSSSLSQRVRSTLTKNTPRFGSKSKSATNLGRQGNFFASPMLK
row,Compound,inhibition
1,CCN(C[C@H]1N[C@@](Cc2ccccc2)(C(=O)OC)[C@H]2C(=O)N(Cc3ccccc3)C(=O)[C@@H]12)C(=O)COc1ccccc1,2.94% (inactive)
2,Cc1cc2[nH]c3ccccc3c2c(C)n1,5.1% (inactive)
3,Cc1cc2c([nH]c3ccccc32)c(C)n1,17.6% (inactive)
4,O=C(NCc1ccncc1)Nc1ccc2c(c1)OCO2,14.7% (inactive)
5,Cc1ccc(CNc2ccc3c(c2)OCO3)cc1,10.4% (inactive)
6,Cc1cc(NCc2ccncc2)ccc1Br,22.5% (inactive)
7,O=C(NCc1ccncc1)C(=O)Nc1ccc2c(c1)OCO2,3.26% (inactive)
8,COc1ccc(CN(C)C(=O)Cc2ccc(OC)c(S(=O)(=O)N3CCOCC3)c2)cc1,6.77% (inactive)
9,O=C1CSC(c2cn(-c3ccccc3)nc2-c2cc3ccccc3oc2=O)N1Cc1cccnc1 (stereo not given),-1.18% (inactive)
10,CCN(CC)CCCN(C(=O)c1ccccc1F)c1nc(-c2ccc(OC)cc2)cs1,13.2% (inactive)
11,c1ccc(C2=NN(c3ccccc3)CC2)cc1,10.1% (inactive)
12,CSc1nnc(-c2nnc(SC)n2-c2ccccc2)n1-c1ccccc1,5.06% (inactive)
13,COC(=O)C1=C(C)NC(=O)NC1c1ccc(OCC(=O)N2CCCCC2)cc1 (stereo not given),6.29% (inactive)
14,CC1(C)OC(=O)C=C[C@]2(C)[C@H]3CC[C@@]4(C)[C@H](C(=O)O)OC(=O)[C@H]5O[C@]54[C@]3(C)C(=O)C[C@@H]12,10.6% (inactive)
15,C[C@@H]1CN([C@H](C)CO)S(=O)(=O)c2ccc(C#Cc3ccccc3)cc2O[C@@H]1CN(C)C(=O)CN(C)C,10.8% (inactive)
16,CCOc1ccc(/C=N/NC(=O)Cc2csc(Nc3cccc(C(F)(F)F)c3)n2)cc1,13.7% (inactive)
17,Cc1ccc(/C=C/C(=O)Nc2ccc([N+](=O)[O-])cc2)o1,5.27% (inactive)
18,Cc1ccc(/C=C/C(=O)Nc2ccncc2)o1,8.37% (inactive)
19,O=C(O)C1C2C=CC3(CN(c4cccc(C(F)(F)F)c4)C(=O)C13)O2 (stereo not given),2.13% (inactive)
20,Cc1cc(C)cc(N(CC(=O)N2CCCC2)S(C)(=O)=O)c1,0.27% (inactive)
21,COc1ccccc1C(CNC(=O)CNC(=O)c1ccccc1Cl)N1CCCC1 (stereo not given),4.57% (inactive)
22,CCOCCCNC(=O)/C(C#N)=C/c1ccc(C)o1,-11.1% (inactive)
23,CCOCCCNC(=O)/C(C#N)=C/c1ccc(Cl)c([N+](=O)[O-])c1,2.68% (inactive)
24,O=S(=O)(c1ccccc1)c1nc(Nc2cccc(O)c2)sc1Cl,8.03% (inactive)
25,COc1ccccc1NC(=O)c1cc2ccccc2o1,10.9% (inactive)

row,Compound,inhibition
1,COc1ccc2[nH]c3c(c2c1)CNCC3,17.4% (inactive)
2,O=C(CNCC1CCCCC1)Nc1ccc(OC(F)(F)F)cc1,19.5% (inactive)
3,CCN1CCCC1CNC(=O)C(=O)Nc1ccc(OC)cc1 (stereo not given),8.81% (inactive)
4,O=C(CN(Cc1ccco1)C(=O)CNS(=O)(=O)c1ccc(F)cc1)NCc1ccco1,7.49% (inactive)
5,COCc1cc(/C=N\NC(=O)c2ccc(Cl)cc2)ccc1OC,7.25% (inactive)
6,Cc1ccc(Cn2nnc3c(=O)[nH]c(C4CCCN(C(=O)Nc5ccc(F)cc5)C4)nc32)cc1 (stereo not given),2.33% (inactive)
7,Cc1c2ccncc2cc2c1[nH]c1ccccc12,8.32% (inactive)
8,COc1ccc2[nH]c3c(Cl)ncnc3c2c1,2.77% (inactive)
9,COc1ccc2[nH]c3c(=S)nc[nH]c3c2c1,16.8% (inactive)
10,COc1ccc2[nH]c(C)cc(=O)c2c1,17.3% (inactive)
11,CC(C)C(=O)N(Cc1cc2ccccc2[nH]c1=O)C(C)(C)C,4.65% (inactive)
12,Cc1ccc(S(=O)(=O)N2CCN(C(=O)COC(=O)CC(C)c3ccccc3)CC2)c(C)c1 (stereo not given),-1.45% (inactive)
13,COc1ccccc1NC(=S)NCC1CCCO1 (stereo not given),8.32% (inactive)
14,Cc1cc(F)ccc1S(=O)(=O)N1CCCOC1CNC(=O)C(=O)NCC(C)C (stereo not given),3.59% (inactive)
15,O=C(CCC(=O)c1cccs1)NCc1ccncc1,8.09% (inactive)
16,COc1ccccc1CNS(=O)(=O)CCNCc1ccco1,7.98% (inactive)
17,Cc1ccc(CCNc2ccccc2C)cn1,6.7% (inactive)
18,Cc1ccc(NCCc2ccc(C)nc2)cc1,24.8% (inactive)
19,CCc1nnc(N/N=C/c2ccccc2F)n1N,-6.59% (inactive)
20,Cc1[nH]c2ccccc2c1/C=N/n1cnnc1,11.3% (inactive)
21,CCc1nnc(N/N=C/c2c(Cl)cccc2Cl)n1N,6.89% (inactive)
22,Cc1[nH]c2ccccc2c1/C=N/NC(N)=S,15.4% (inactive)
23,CCc1nnc(N/N=C/c2cc(C)c(C)cc2C)n1N,8.58% (inactive)
24,Cc1ccc(/C=N/Nc2nncn2N)cc1,-7.75% (inactive)
25,Cc1ccc(CN(C)C(=O)CSc2nnc3n2CCCCC3)c(C)c1,-1.85% (inactive)

row,Compound,inhibition
1,CCC(C(=O)OC)n1cnc2c(nnn2-c2cccc(Cl)c2)c1=O (stereo not given),-2.79% (inactive)
2,COc1ccc(N2CCN(C(=O)c3sc4ncn(CC(=O)N5CCCCC5)c(=O)c4c3C)CC2)cc1,22.1% (inactive)
3,O=C(NC1CCSc2ccccc21)c1cc(S(=O)(=O)N2CCOCC2)ccc1Cl (stereo not given),0.41% (inactive)
4,N#Cc1ccsc1NC(=O)CCN1C(=O)C2CCCCC2C1=O (stereo not given),-1.49% (inactive)
5,C/C(=N\NC(=O)c1c(Cl)cnn1C)c1cccc(NC(=O)c2ccc(C)cc2)c1,2.57% (inactive)
6,COC(=O)/C(=C\c1ccc([N+](=O)[O-])cc1)NC(=O)c1ccccc1,-0.53% (inactive)
7,CCO[C@@H]1OC(C(=O)NC2CC2)=C[C@H](c2ccccc2)[C@H]1CCCO,2.47% (inactive)
8,COC1=C(N)C(=O)c2nc(C)ccc2C1=O,-3.53% (inactive)
9,COC1=C(Br)C(=O)c2ncccc2C1=O,-0.95% (inactive)
10,COc1ccc(CN(CC(=O)NCc2ccco2)C(=O)CNS(=O)(=O)c2ccc(C)cc2)cc1,-1.32% (inactive)
11,COc1ccc(CCCN2CCC(CN3CCNC(=O)C3=O)CC2)cc1OC,15.8% (inactive)
12,COc1ccc(/C=N/N2CCN(c3ccc(Cl)cc3)CC2)cc1O,13.4% (inactive)
13,C[C@H](NC(=O)c1ccc(Cl)cc1)C(=O)NNC(=O)c1cccs1,4.07% (inactive)
14,O=C(O)/C(=C\c1ccc(Cl)c([N+](=O)[O-])c1)c1ccc(S(=O)(=O)N2CCCCC2)s1,9.75% (inactive)
15,COc1ccc(/C=C/C(=O)OCC(=O)c2ccc[nH]2)cc1,2.04% (inactive)
16,O=C(/C=C/c1ccco1)OCC(=O)c1ccc(OC(F)F)cc1,7.34% (inactive)
17,COc1cc(/C=C/C(=O)OCC(=O)c2ccc[nH]2)cc(OC)c1OC,1.61% (inactive)
18,COc1cc(/C=C/C(=O)OCC(=O)c2c(N)n(C)c(=O)n(C)c2=O)ccc1O,17% (inactive)
19,Cn1c(NN)nc2sc3c(c2c1=O)CC(C)(C)OC3,-17.1% (inactive)
20,O=S(=O)(Nc1ccc(N2CCOCC2)cc1)c1ccc(F)cc1,6.7% (inactive)
21,CSCC[C@H](NS(=O)(=O)c1ccc(C)cc1)C(=O)N1CCC(C(=O)N[C@@H](C)C(=O)O)CC1,-1.38% (inactive)
22,O=C(CN1CCN(c2cccc(C(F)(F)F)c2)CC1)N(C1CC1)C1CCS(=O)(=O)C1 (stereo not given),-5.48% (inactive)
23,O=C(CN1CCN(c2ccc(F)cc2)CC1)N(C1CCCC1)C1CCS(=O)(=O)C1 (stereo not given),3.6% (inactive)
24,CCOC(=O)c1c(C)[nH]c(C(=O)OCC(=O)Nc2cc(C)c(Cl)cc2OC)c1C,10.4% (inactive)
25,Cc1ccc(NC(=O)N2CCCC2C(=O)NCc2ccc3c(c2)OCO3)cc1 (stereo not given),2.95% (inactive)

row,Compound,inhibition
1,CC(C)Nc1nc(Oc2ccc(=O)n(-c3ccccc3)n2)nc(N(C)C)n1,12% (inactive)
2,COc1cccc(N2CCN(C(=S)Nc3ccc(C)cc3C)CC2)c1,12.4% (inactive)
3,O=C(Nc1ccc(F)cc1)c1cncs1,9.26% (inactive)
4,CC[n+]1c(/C=C2\C=C(C)CC(C)(C)C2)sc2ccccc21,31.8% (inactive)
5,C=CC[n+]1ccc(/C=C2\C=Cc3cc(C)ccc3N2CC)c2ccccc21,17% (inactive)
6,CCc1cc2c(SCC(=O)NC3CCCC3)ncnc2s1,6.67% (inactive)
7,COc1cccc(NC(=O)[C@@H]2CCC(=O)N2C2OC(=O)c3ccccc32)c1 (stereo not given in full),-0.84% (inactive)
8,CC(=O)Nc1ccc(NC(=O)Cn2cnc(S(=O)(=O)N3CCOCC3)c2)cc1,-16.8% (inactive)
9,Cc1ccc(CNC(=O)CSCc2ccccc2)cc1,10.2% (inactive)
10,Cc1ccc(CCNC(=O)CSCc2ccc(F)cc2)cc1,8.48% (inactive)
11,Cc1ccc(CSCC(=O)NCCc2ccccc2)cc1,-4.12% (inactive)
12,Cc1ccc(CSCCNC(=O)CSCc2ccc([N+](=O)[O-])cc2)cc1,6.03% (inactive)
13,CC1=C(C#N)C(c2ccc(O)cc2)C(C#N)=C(C)N1,11.8% (inactive)
14,CCOc1ccc(NC(=O)CN2CCN(CC(=O)Nc3ccc(C(=O)OC)cc3)CC2)cc1,6.74% (inactive)
15,C/C(=N\NC(=O)Cn1nc(C)c([N+](=O)[O-])c1C)c1ccc(Cl)s1,5.29% (inactive)
16,COC(=O)c1scc2c(=O)cc(C(F)(F)F)[nH]c12,6.18% (inactive)
17,Cc1cc(OCC(=O)N(C(C)C)C(C)C)cc(C)c1Br,7.37% (inactive)
18,COc1ccc(/C=N/N2CCOCC2)cc1O,6.98% (inactive)
19,COc1ccccc1N1CCN(/N=C(\C)c2ccc(O)cc2)CC1,8.49% (inactive)
20,COc1ccc(/C=N/N2CCN(c3ccccc3OC)CC2)cc1OC,1.46% (inactive)
21,COc1ccc(/C=N/N2CCN(c3ccccc3OC)CC2)cc1Br,5.46% (inactive)
22,CC(=O)Oc1ccc(/C(C)=N/N2CCN(Cc3ccc(C)cc3)CC2)cc1,-1.21% (inactive)
23,COc1ccc(/C=N/N2CCN(C)CC2)cc1OC,4.11% (inactive)
24,COc1cc(/C=N/N2CCN(Cc3ccc(C)cc3)CC2)cc(OC)c1O,25.8% (inactive)
25,COc1ccccc1N1CCN(/N=C(\C)c2ccccc2O)CC1,9.26% (inactive)
